Data from PubChem BioAssay.
Values joined by “and” are separate entries in the source; they are usually repeats but may differ in a detail not shown here. Identical values can stand only once.

Assay: P. aeruginosa biofilm formation inhibitors, primary screen, PAO1 strain, BacTiter-Glo luminescence, LB-PBS (AID 1144)
Conditions: 12 h, higher = more signal; call rule not given here

z-score, inactive:
CC(CO)N1C(=O)[C@@H]2C3C(=O)OCCC=C[C@H]3OC23C=CCN(c2ccc(Cl)cc2)C(=O)[C@@H]13 (some centres undefined) 1.06 and 0.664, CCOC(=O)NN=C1C[C@@H](O)[C@@H](O)[C@@H]2[C@@H]3C(=O)N(Cc4ccc5c(c4)OCO5)C(=O)[C@@H]3CC[C@@H]12 1.43, C=CCN(C(=O)C(c1cccs1)N(C(=O)/C=C\C(=O)O)c1ccc(CCO)cc1)C(C)(C)C (centres undefined) -0.638 and 0.984, C=CCN(C(=O)C(c1cccs1)N(C(=O)/C=C\C(=O)O)c1c(Cl)cccc1CO)C(C)(C)C (centres undefined) 0.933 and 1.26, C=CCN(CCCCC)C(=O)C1N(c2c(Cl)cccc2CO)C(=O)C2C(C(=O)O)C3C=CC21O3 (centres undefined) -0.568 and -0.00991, C=CCN(CCCC)C(=O)C(c1cccs1)N(CCOCCO)C(=O)/C=C\C(=O)O (centres undefined) -0.801 and -0.86, CCCCCN1CC=CC23O[C@@H]4C=CCCOC(=O)C4[C@H]2C(=O)N(C(C)CO)[C@@H]3C1=O (some centres undefined) -1.76 and -0.529, COC(=O)[C@H](C)NC(=O)CCC1CC(OC(=O)NCCc2ccc(F)cc2)CC2(CCCC(COC(=O)NCCCN3CCCC3=O)O2)O1 (some centres undefined) 0.0154, COC(=O)C1=C(C)N(Cc2ccccc2)C2=C(C(C)=O)C[C@@](O)(C(=O)OC)C(=O)N2[C@@H]1c1ccccc1 -2.16, C=CCN(CCCCC)C(=O)C(c1cccs1)N(C(=O)/C=C\C(=O)O)c1c(Cl)cccc1CO (centres undefined) 0.858 and 2.29, CC(C)CON=C1C[C@@H](O)[C@@H](O)[C@@H]2[C@@H]3C(=O)N(c4cccc(Oc5ccccc5)c4)C(=O)[C@@H]3CC[C@H]12 0.198, C=CCN(C(=O)C(c1cccs1)N(C(=O)/C=C\C(=O)O)C(C)(C)CO)c1ccc(OC)cc1 (centres undefined) -1.09, CCCNC(=O)OC[C@H]1O[C@H](CCON=C(C)CCN2CCc3nc(-c4ccccc4)c(-c4ccccc4)cc3C2)C=C[C@@H]1Oc1ccc(OC)cc1 -0.158, C=CC[C@@H](O)c1ccc(O)c(F)c1 -0.222, C=CCN(Cc1ccccc1)C(=O)C(c1cccs1)N(C(=O)/C=C\C(=O)O)c1c(Cl)cccc1CO (centres undefined) -1.78 and 0.911, CC(C)[Si]1(C(C)C)OCc2cc(CCCc3cc4c(c(CCc5ccccc5)n3)[Si](C(C)C)(C(C)C)OC4)nc(CCc3ccccc3)c21 0.0644, COC(=O)[C@@]1(Cc2ccc(F)cc2)[C@H]2c3cc(C(=O)N4CCCC4)n(Cc4c(CO)[nH]cc(C)c4=O)c3C[C@H]2CN1C(=O)c1ccccc1 -0.0556 and 0.0252, C=CCN(C(=O)C1N(c2ccc(CCO)cc2)C(=O)C2C(C(=O)O)C3C=CC21O3)c1ccc(OC)cc1 (centres undefined) -0.143 and -1.34, C=CCN(C(=O)C1N(CCOCCO)C(=O)C2C(C(=O)O)C3C=CC21O3)C(C)(C)C (centres undefined) -0.000915 and -1.27, CCOC(=O)c1ccc(NC(=O)O[C@H]2[C@H](OC(=O)Nc3ccccc3)[C@H](OC(=O)Nc3ccccc3)[C@@H](OC)O[C@@H]2CO)cc1 0.44 and -0.118, CC(C)=NOCc1ccc(-c2cn([C@@H]3COC[C@H]3O)nn2)cc1 1.08, C[C@@H]1CC[C@H]2C(=O)O[C@H](CN=[N+]=[N-])CN2[C@H]1c1ccc(Br)cc1 -0.203 and -0.277, C=CCN1C(=O)[C@]2(O[C@H](CCn3cc(CCO)nn3)[C@@H]([Si](C)(C)c3ccc(OC)cc3)[C@@H]2C)c2cc(N3C(=O)c4cccc5cccc3c45)ccc21 -0.475 and -0.111, CC(CO)N1C(=O)[C@@H]2C3C(=O)OCCC=C[C@H]3OC23C=CCN(Cc2ccccc2)C(=O)[C@@H]13 (some centres undefined) 2.42 and 0.328, C=CCN(C(=O)C1N(c2c(Cl)cccc2CO)C(=O)C2C(C(=O)O)C3C=CC21O3)C(C)(C)C (centres undefined) -0.774 and -0.443, O=C1C[C@]2(c3ccc([N+](=O)[O-])cc3)C(=O)N(Cc3ccccc3)c3cc(CO)ccc3[C@H]2N1C1CCCCC1 -0.19 and -0.334, C[C@@H](ON=C1[C@H]2CCn3c(=O)n(-c4ccccc4)c(=O)n3[C@H]2[C@H](O)[C@@H]2O[C@H]12)c1cn([C@H](CO)Cc2ccccc2)nn1 0.867, C=CCN(CCCC)C(=O)C1N(C(C)(C)CO)C(=O)C2C(C(=O)O)C3C=CC21O3 (centres undefined) 0.264 and 1.42, COC(=O)[C@@]1(Cc2ccccc2)[C@H]2c3cc(C(=O)N(C)C)n(C[C@H](O)CO)c3C[C@H]2CN1C(=O)c1ccccc1 -0.256 and -0.607, C[C@@H]1CN2[C@@H](CC[C@@H](C)[C@@H]2c2ccc(Br)cc2)C(=O)O1 0.259 and -1.1, COC(=O)C1=C(C)N(Cc2ccccc2)[C@]23O[C@](C(=O)OC)(C(=O)N2[C@@H]1c1ccccc1)[C@@H](C(=O)OC)[C@H]3C(=O)OC -0.754 and 0.0472, C=CCN(Cc1ccccc1)C(=O)C1N(c2ccc(CCO)cc2)C(=O)C2C(C(=O)O)C3C=CC21O3 (centres undefined) -0.231 and -1.01, CCOC(=O)C[C@H]1[C@H](OC(=O)c2ccccc2-c2ccccc2)[C@@H](NC(=O)Cc2ccc(OC)cc2)c2cc(OCCCO)ccc2N1C(=O)c1ccc2ccccc2n1 -0.568, CC(C)CCN1CCc2nc(-c3ccccc3)c3c(c2C1)CO[C@@H](C)C3 0.268, CCOC(=O)[C@@H]1CC=C2CC1C(=O)N1CCC[C@@H]1[C@H]2O[Si](C)(C)C(C)(C)C (some centres undefined) 0.318 and 0.0257, COC(=O)[C@@]1(Cc2ccc(OC)cc2)[C@H]2c3cc(C(=O)N(C)C)n(Cc4ccc(O)c(OC)c4)c3C[C@H]2CN1C(=O)c1ccccc1 0.209 and 0.769, CO[C@H]1COC(=O)CC=C[C@H](C)[C@H](OC)COC(=O)[C@@H](C)COC(=O)CC=C[C@@H]1C -0.186 and 0.0947, CCOC(=O)C[C@H]1[C@H](OC(=O)c2ccccc2-c2ccccc2)[C@@H](NC(=O)c2ccccc2)c2cc(OCCCO)ccc2N1C(=O)c1ccc2ccccc2n1 0.559 and 0.171, C=CCN(CCCC)C(=O)C1N(c2c(Cl)cccc2CO)C(=O)C2C(C(=O)O)C3C=CC21O3 (centres undefined) 0.0942 and -2.19
